Source: PubChem BioAssay (National Center for Advancing Translational Sciences (NCATS))
CtBP-E1A blk = inhibitors of CtBP/E1A interaction; AlphaScreen GST-E1A/His-CtBP binding, 1536-well; active compounds read low; activity change, % (no concentration beside the values); actives 0.49% (n = 340,000); AID 651724; in the data active means activity change below about -65%; inconclusive means mostly about -30% to -63%
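Protein mix (5X: 125 nM each GST-E1A, His-CtBP) was incubated with pinned compound 2 h at 37 deg C in dark, in 50 mM Tris pH 8.0 buffer with 300 mM NaCl. Glutathione donor and nickel acceptor beads followed; AlphaScreen signal read after 1 h.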
TDP1 inh = blocks human tyrosyl-DNA phosphodiesterase 1; Q9NUW8; recombinant TDP1, AlphaScreen DNA substrate cleavage; actives 0.28% (n = 350,000); Potency, µM (doses to about 130 µM), without a hit: at the highest dose activity change, negative = inhibition, usual class: inhibitors; further: potency means the concentration at half of the fitted maximal effect; nearly all actives have a fitted effect of over 40% in size
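E. coli-derived human Tdp1, 1 nM final. Cpd preinc 15 min RT; substrate 15 nM final, 5 min RT; AS bead mix 10 ug/ml final, 10 min RT. Signal loss = tyrosine-FITC cleavage. No-enzyme wells = max signal.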
TDP1 cell CPT = DT40-hTDP1 cell growth loss with CPT; Potency, µM (doses to about 46.2 µM), for inactives: at the highest dose activity change, negative = growth inhibition, actives largely listed as inhibitors; actives 12% (n = 420,000); chicken DT40 Tdp1-/-;hTDP1 cells + 20 nM CPT, ATP luminescence, 48 h; further: potency means the concentration at half of the fitted maximal effect; nearly all actives have a fitted effect of over 55% in size
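Cell growth measured by CellTiter-Glo luminescence after a minimum 48 h, 37 C compound exposure with 20 nM CPT in Tdp1-knockout DT40 cells stably expressing hTDP1, seeded 400/well; qHTS titration format.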
Six1-Eya2 blk = Six1/Eya2 interaction inhibition | AlphaScreen GST-Six1/His-Eya2 binding, biochemical; active compounds read low | Q15475+O00167 | actives 0.56% (n = 360,000) | activity change, % (concentration not given with the values); in the data active means activity change below about -65%; inconclusive means mostly about -30% to -63%
Target sequence (O00167 whole entry, looked up): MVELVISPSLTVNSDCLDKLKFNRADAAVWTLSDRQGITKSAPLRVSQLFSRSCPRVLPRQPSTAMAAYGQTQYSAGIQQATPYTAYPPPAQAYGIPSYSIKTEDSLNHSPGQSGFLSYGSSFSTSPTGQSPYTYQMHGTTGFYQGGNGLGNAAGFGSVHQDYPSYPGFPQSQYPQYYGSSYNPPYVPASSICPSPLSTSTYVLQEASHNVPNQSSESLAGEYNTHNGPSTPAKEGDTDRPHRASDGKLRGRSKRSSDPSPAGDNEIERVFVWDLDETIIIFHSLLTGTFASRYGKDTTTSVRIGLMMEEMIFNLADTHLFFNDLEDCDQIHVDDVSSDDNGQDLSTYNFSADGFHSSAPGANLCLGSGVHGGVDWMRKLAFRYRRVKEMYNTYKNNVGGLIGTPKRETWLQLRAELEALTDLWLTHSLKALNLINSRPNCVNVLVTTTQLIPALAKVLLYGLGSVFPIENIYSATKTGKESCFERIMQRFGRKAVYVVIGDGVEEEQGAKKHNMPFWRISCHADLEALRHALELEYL
Target sequence (Q15475 whole entry, looked up): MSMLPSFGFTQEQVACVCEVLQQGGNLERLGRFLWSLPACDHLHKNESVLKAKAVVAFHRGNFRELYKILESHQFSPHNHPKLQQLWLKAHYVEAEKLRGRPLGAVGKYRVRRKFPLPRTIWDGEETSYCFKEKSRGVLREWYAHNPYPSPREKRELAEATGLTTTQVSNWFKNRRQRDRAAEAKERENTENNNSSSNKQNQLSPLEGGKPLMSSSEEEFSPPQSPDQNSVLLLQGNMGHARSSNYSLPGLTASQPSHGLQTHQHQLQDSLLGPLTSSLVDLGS
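Homogeneous AlphaScreen proximity assay pairing GST-Six1 with His-tagged Eya2 (added as 5X mix: 250 nM and 500 nM) in 50 mM Tris pH 8.0, 300 mM NaCl, 1 mM TCEP. Glutathione donor and nickel acceptor beads; 1 h, 37 °C, dark.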
TDP1 cell noCPT = qHTS for Inhibitors of human tyrosyl-DNA phosphodiesterase 1 (TDP1): qHTS in cells in absence of CPT | DT40 Tdp1-/- hTDP1 cells, no CPT, ATP luminescence, 48 h | Potency, µM (top dose mostly 46.2 µM), inactives show at the highest dose activity change, negative = growth inhibition, actives largely listed as inhibitors | actives 15% (n = 420,000) | AID 686978, 2013; further: potency means the concentration at half of the fitted maximal effect; nearly all actives have a fitted effect of over 55% in size
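Chicken DT40 Tdp1-/- cells complemented with human TDP1, screened without camptothecin (DMSO vehicle only), 400 cells/well. Compounds pin-transferred, cells incubated at 37 °C for at least 48 hr. Growth read as ATP-dependent luminescence (CellTiter-Glo, 30 min at RT).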
IL-1B inflam inh = inflammasome signaling inhibition, IL-1 beta readout | AID 743279 | actives 4.7% (n = 360,000) | activity change, % at 57.5 µM | THP-1 LPS/ATP IL-1B secretion, AlphaLISA, 16 h; active compounds read low; in the data active means activity change below about -50%; inconclusive means mostly about -30% to -49%
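Secreted IL-1B measured by AlphaLISA bead assay after 16 h compound exposure of THP-1 cells; compounds (final up to 57.5 uM) added 1 h before LPS (250 ng/mL) and ATP (1.25 mM) stimulation; lower signal means less secretion.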
Active calls of the source: *; [ ] = remark or other dose. An excerpt weighted towards active compounds, which were near 18% of everything screened. Unless noted, the call rests on the fitted dose curve; in most records, active means well fitted curve in the direction sought with a large enough effect; inconclusive means small, poorly fitted or top-dose-only effect, or another doubt; inactive means no such curve, though single readings can be large; an effect the other way counts as inactive or inconclusive. On the % scale 0 is the no-effect control and ±100 the full control effect.

Cc1cc(Br)c(OCc2ccc(C(=O)N/N=C/c3ccc[nH]3)cc2)c(Br)c1 was read as CtBP-E1A blk 4, TDP1 inh -2%[56.1 µM], TDP1 cell CPT inconclusive, Six1-Eya2 blk -10, TDP1 cell noCPT inconclusive and IL-1B inflam inh -62*.
O=C(CC1(O)C(=O)Nc2ccccc21)c1ccc2c(c1)OCO2 (centres undefined) was read as CtBP-E1A blk -4, TDP1 inh 5%, TDP1 cell CPT -12%, Six1-Eya2 blk -1, TDP1 cell noCPT -16% and IL-1B inflam inh 0.
CCN(CC)CC(=O)Nc1cc(N(C)C)nc2ccccc12 was read as CtBP-E1A blk 8, TDP1 inh -9%, TDP1 cell CPT 4%, Six1-Eya2 blk -2 and TDP1 cell noCPT -28%.
For O=c1[nH]c(CSc2nnc(-c3ccccc3)n2C2CCCCC2)nc2ccccc12 the results were CtBP-E1A blk 1, TDP1 inh -1%, TDP1 cell CPT inconclusive, Six1-Eya2 blk -1, TDP1 cell noCPT 21µM* and IL-1B inflam inh 5.
`CCC(=O)N(Cc1ccco1)Cc1cc2cccc(C)c2n2nnnc12` gave CtBP-E1A blk -12, TDP1 inh 2%, TDP1 cell CPT 6%, Six1-Eya2 blk -1, TDP1 cell noCPT 20% and IL-1B inflam inh -12.
For Cc1cccc(N2CCN(C(=O)c3ccc4nc(N5CCC(C)CC5)sc4c3)CC2)c1C the results were TDP1 inh 5%, TDP1 cell CPT 21µM* and TDP1 cell noCPT 16µM*.
`COc1ccc(C(=O)NC2CC2)cc1OC1CCN(Cc2cc(C)cc(C)c2)CC1` gave CtBP-E1A blk -2, TDP1 inh 1%[56.1 µM], TDP1 cell CPT inconclusive, Six1-Eya2 blk -9, TDP1 cell noCPT inconclusive and IL-1B inflam inh inactive.
Screening N#CCCn1nc(-c2ccccc2)cc1Nc1ccccc1NC(=O)c1cccs1 returned CtBP-E1A blk -2, TDP1 inh 7%, TDP1 cell CPT inconclusive, Six1-Eya2 blk -9, TDP1 cell noCPT -27% and IL-1B inflam inh -60*.
For CCC(CC)C(=O)c1c[nH]c(C(=O)NCc2ccccc2OC)c1 the results were CtBP-E1A blk -12, TDP1 cell CPT 21µM*, Six1-Eya2 blk -11, TDP1 cell noCPT inconclusive and IL-1B inflam inh -12.
`CCOc1ccc(NC(=O)N(C2CCCCC2)C(C)c2cccnc2)cc1` (centres undefined) gave CtBP-E1A blk 5, TDP1 inh -7%, TDP1 cell CPT -14%, Six1-Eya2 blk 22, TDP1 cell noCPT -21% and IL-1B inflam inh -8.
Nc1ccc(Oc2ccc([N+](=O)[O-])cc2[N+](=O)[O-])cc1 was read as CtBP-E1A blk -12, TDP1 inh 7%, TDP1 cell CPT 18µM*, Six1-Eya2 blk -11, TDP1 cell noCPT inconclusive and IL-1B inflam inh 4.
For COc1ccc(Cl)cc1-c1cc(C(=O)Nc2ccccc2)[nH]n1 the results were CtBP-E1A blk -10, TDP1 cell CPT inconclusive, Six1-Eya2 blk -1, TDP1 cell noCPT inconclusive and IL-1B inflam inh -22.
For CCOc1ccc(Br)cc1C(=O)Nc1ccc(C(=O)NCC(C)C)cc1 the results were CtBP-E1A blk 0, TDP1 inh 5%, TDP1 cell CPT 10µM*, Six1-Eya2 blk 8, TDP1 cell noCPT inconclusive and IL-1B inflam inh -13.
`CCOc1ccc(-c2csc(/C(C#N)=C\c3ccc(O)c([N+](=O)[O-])c3)n2)cc1` gave CtBP-E1A blk -5, TDP1 inh 5%, TDP1 cell CPT 3.7µM*, Six1-Eya2 blk inconclusive, TDP1 cell noCPT 4.6µM* and IL-1B inflam inh -6.
For O=C(c1ccc(Cl)cc1)C1C2C(=O)N(c3ccccc3)C(=O)C2C2CCCN21 (centres undefined) the results were CtBP-E1A blk 7, TDP1 inh 8%, TDP1 cell CPT 0%, Six1-Eya2 blk -2, TDP1 cell noCPT -11% and IL-1B inflam inh 38.
